Source: PubChem
Rows were chosen to be rich in hits. Some 8.1% of all compounds tested hit in one or more screens of this group.
ELG1 repair inh – ELG1-dependent DNA repair inhibition; HEK293T ELG1-luciferase reporter, luminescence, 16 h; DNA damage induced by 5-fluorouridine; Potency, µM (doses to about 46.1 µM), without a hit: top-dose activity change, negative = inhibition, usual class: inhibitors; actives 2.3% (n = 330,000); AID 504467; note: % is set by controls: 0 for no effect and ±100 for the full control effect; nearly all actives have a fitted effect of over 55% in size
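5-Fluorouridine DNA damage + compound/DMSO, 2,000 cells/well, 16 h, 37 °C/5% CO2. ONE-Glo, 30 min RT, luminescence. Readout = decrease in reporter signal.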
SW480 rereplic – induces DNA re-replication in SW480 colon adenocarcinoma cells; SW480 DNA re-replication, Hoechst DNA content imaging, 48 h; actives 1.8% (n = 340,000); AID 624297; Potency, µM (doses to about 46.1 µM), for inactives: at the top dose re-replication activation, hits mostly activators; note: % of control where 0% means no effect; nearly all actives have a fitted effect of over 55% in size
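DNA re-replication was detected as more nuclei of elevated Hoechst intensity after 48 hr exposure to compound (23 nL pinned per well of 250 cells).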
KB-3-1 tox – kills parental KB-3-1 adenocarcinoma cells | KB-3-1 viability, CellTiter-Glo ATP luminescence, 72 h | Potency, µM (series often up to 46.1 µM), hits mostly cytotoxic | actives 1.4% (n = 400,000) | AID 1347075; note: % is set by controls: 0 for no effect and ±100 for the full control effect; nearly all actives have a fitted effect of over 60% in size
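Luminescent ATP read-out (CellTiter-Glo) measures survival of drug-naive KB-3-1 cells after 72 h compound exposure at 37 °C. Titration series was screened from lowest to highest concentration, with DMSO vehicle plates as background controls.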
KB-V1 MDR tox – KB-V1 MDR subline cytotoxicity | KB-V1 MDR cells viability, CellTiter-Glo, 72 h | Potency, µM (top dose mostly 46.1 µM), usual class: cytotoxic | actives 3.4% (n = 400,000) | AID 1347076; note: % is set by controls: 0 for no effect and ±100 for the full control effect; nearly all actives have a fitted effect of over 60% in size
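KB-V1 MDR subline cells in DMEM (phenol-red free, 10% FBS) exposed to compounds in qHTS concentration series for 72 h at 37 degrees C. Viability read by CellTiter-Glo luminescence; concentration-effect curves fitted after normalization and correction.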
MCF10A rereplic – DNA re-replication induction in MCF 10a cells; MCF 10A DNA re-replication, Hoechst nuclear intensity, 48 h; Potency, µM (top dose mostly 46.1 µM), for inactives: at the top dose activity, positive = re-replication, actives largely listed as activators; actives 2.9% (n = 350,000); AID 624296; note: % of control where 0% means no effect; nearly all actives have a fitted effect of over 50% in size
Active calls of the source: *. Calls come from the whole dose curve; as a rule, active = well fitted curve in the direction sought with a large enough effect; inconclusive = small, poorly fitted or top-dose-only effect, or another doubt; inactive = no such curve, though single readings can be large; an effect the other way counts as inactive or inconclusive. Potency is the fitted concentration of half-maximal effect.

`O=C(CNC(=O)Cn1cnc2sc3c(c2c1=O)CCCC3)NCc1ccccn1` gave ELG1 repair inh 15%, SW480 rereplic 1%, KB-3-1 tox inactive, KB-V1 MDR tox inactive and MCF10A rereplic -3%.
`c1cncc(CSc2nnc(-c3cccnc3)n2Cc2ccco2)c1` gave ELG1 repair inh -1%.
Screening Cc1ccc(NC(=S)NNC(=O)c2ccccc2OC(F)F)cc1 returned ELG1 repair inh 1%, SW480 rereplic 16µM*, KB-3-1 tox inactive, KB-V1 MDR tox inconclusive and MCF10A rereplic -4%.
O=C(N/N=C/C(Cl)=C/c1ccc([N+](=O)[O-])cc1)C(=O)Nc1ccccc1C(=O)O was read as ELG1 repair inh 14%, SW480 rereplic 25%, KB-3-1 tox 7.3µM*, KB-V1 MDR tox 2.1µM* and MCF10A rereplic 5%.
Cc1ccc(-c2nc3ccccc3c(=O)n2NC(=O)COc2ccccc2)cc1 was read as ELG1 repair inh -9%, SW480 rereplic -12%, KB-3-1 tox inactive, KB-V1 MDR tox inconclusive and MCF10A rereplic -1%.
For Cc1ccccc1OCC(=O)Nc1sc2c(c1C(=O)OC(C)C)CCCC2 the results were KB-3-1 tox inactive and KB-V1 MDR tox inactive.
COc1cccc(CNc2ccccc2O)c1OCc1ccccc1F was read as ELG1 repair inh inconclusive, SW480 rereplic 21µM*, KB-3-1 tox inactive, KB-V1 MDR tox inactive and MCF10A rereplic inconclusive.
`CN(c1ccccc1)S(=O)(=O)c1cccc(NC(=O)c2ccc(Cl)c([N+](=O)[O-])c2)c1` gave ELG1 repair inh 21µM*, SW480 rereplic 4%, KB-3-1 tox 21µM*, KB-V1 MDR tox 16µM* and MCF10A rereplic inconclusive.
Screening COc1cc2c(cc1NC(=O)c1cccc(S(=O)(=O)N(C)C)c1)oc1ccccc12 returned ELG1 repair inh inconclusive, SW480 rereplic inconclusive, KB-3-1 tox inactive, KB-V1 MDR tox 10µM* and MCF10A rereplic inconclusive.
CC1CCCN(C(=O)CNC(=O)c2cccs2)C1 (stereo not given) was read as ELG1 repair inh inconclusive, SW480 rereplic -11%, KB-3-1 tox inactive, KB-V1 MDR tox inactive and MCF10A rereplic 3%.
Screening COc1ccc(C2=NOC(COc3ccc4c(C)cc(=O)oc4c3)C2)c(OC)c1 (stereo not given) returned ELG1 repair inh inconclusive, SW480 rereplic 12µM*, KB-3-1 tox 5.8µM*, KB-V1 MDR tox 15µM* and MCF10A rereplic 26µM*.
Screening Cc1noc(C)c1CSc1nc2sc3c(c2c(=O)n1C)CCCC3 returned ELG1 repair inh 23µM*, SW480 rereplic 8%, KB-3-1 tox inactive, KB-V1 MDR tox inactive and MCF10A rereplic inconclusive.
For CCOc1cc(C(=O)Nc2ccc3c4c(cccc24)C(=O)N3CC)cc(OCC)c1OCC the results were ELG1 repair inh 21µM*, SW480 rereplic -6%, KB-3-1 tox inactive, KB-V1 MDR tox 9.2µM* and MCF10A rereplic 19%.
For C/C(=N\S(=O)(=O)c1ccc(C)cc1)N1CCN(S(=O)(=O)c2ccccc2)C1C(C)C (stereo not given) the results were ELG1 repair inh -19%, SW480 rereplic 6%, KB-3-1 tox inactive, KB-V1 MDR tox 5.8µM* and MCF10A rereplic -1%.
For CC1=C(C(=O)Nc2ccccc2C)C(c2ccc(C)o2)n2c(s/c(=C/c3ccccc3)c2=O)=N1 (stereo not given) the results were ELG1 repair inh inconclusive, SW480 rereplic 4%, KB-3-1 tox inactive, KB-V1 MDR tox inactive and MCF10A rereplic -21%.
Screening Cc1c(Cl)c(-c2n[nH]c(=S)n2CC(C)C)nn1C returned ELG1 repair inh 14%, SW480 rereplic -176%, KB-3-1 tox inactive, KB-V1 MDR tox inconclusive and MCF10A rereplic -39%.
O=C(OCn1ncc(Cl)c(Cl)c1=O)c1ccc(C(F)(F)F)cc1 was read as ELG1 repair inh inconclusive, SW480 rereplic 6.5µM*, KB-3-1 tox 7.3µM*, KB-V1 MDR tox 6.5µM* and MCF10A rereplic 6.5µM*.
For CCN(CC)CC#CCC(O)(c1ccccc1)C1CCCC1 (stereo not given) the results were ELG1 repair inh inconclusive, SW480 rereplic 0%, KB-3-1 tox inactive, KB-V1 MDR tox inactive and MCF10A rereplic 1%.
For COc1ccc(C(=O)NNC2=Nc3cccc4cccc2c34)cc1 the results were ELG1 repair inh -9%, SW480 rereplic 7%, KB-3-1 tox inactive, KB-V1 MDR tox inconclusive and MCF10A rereplic inconclusive.
For O=c1n(Cc2ccc(Cl)cc2)c2sc3c(c2c2ncnn12)CCCC3 the results were ELG1 repair inh inconclusive, SW480 rereplic -5%, KB-3-1 tox inconclusive, KB-V1 MDR tox inconclusive and MCF10A rereplic inconclusive.
COc1ccc(-n2nc(C(=O)NCC(=O)N3CCCCC3)c3ccccc3c2=O)cc1 was read as ELG1 repair inh inconclusive, SW480 rereplic -7%, KB-3-1 tox inactive, KB-V1 MDR tox inactive and MCF10A rereplic 0%.
OCCNc1nc(-c2cccnc2)nc2ccccc12 was read as ELG1 repair inh 0%, SW480 rereplic -5%, KB-3-1 tox inactive, KB-V1 MDR tox inactive and MCF10A rereplic inconclusive.
Cn1nccc1NC(=O)Nc1cccc(Cl)c1Cl was read as ELG1 repair inh -10%, SW480 rereplic -129%, KB-3-1 tox inconclusive, KB-V1 MDR tox inactive and MCF10A rereplic -1%.
Screening Nc1nc(CSC(=S)N2CCOCC2)nc(Nc2ccc(F)cc2)n1 returned ELG1 repair inh inconclusive, SW480 rereplic -37%, KB-3-1 tox inactive, KB-V1 MDR tox 16µM* and MCF10A rereplic 1%.
`O=C(Nc1ccccc1N1CCCCC1)C1CCN(C(=O)c2ccc(Cl)cc2)CC1` gave ELG1 repair inh -18%, SW480 rereplic 10%, KB-3-1 tox inactive, KB-V1 MDR tox inconclusive and MCF10A rereplic inconclusive.
`Cc1ccc(C(=O)N/C(=C/c2ccco2)C(=O)Nc2cccc(C)c2)cc1` gave ELG1 repair inh 3%, SW480 rereplic -1%, KB-3-1 tox inactive, KB-V1 MDR tox inconclusive and MCF10A rereplic inconclusive.
O=C(COc1ccccc1F)N1CCN(S(=O)(=O)/C=C/c2ccccc2)CC1 was read as ELG1 repair inh -15%, SW480 rereplic -87%, KB-3-1 tox inactive, KB-V1 MDR tox 15µM* and MCF10A rereplic 9%.
`Cc1cccc(N(Cc2cc3ccccc3[nH]c2=O)C(=O)c2cccc(Cl)c2)c1` gave KB-3-1 tox inactive and KB-V1 MDR tox inactive.
